Measurements as given in PubChem BioAssay (NCI).
Several values for one entry are separate records, joined by “and”; a condition that tells them apart may be missing. Identical values can stand only once. About 83,000 compounds went through this panel and 20% of them were active in at least one assay; those are over-represented in the sample as a whole.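 Each cell line was grown in a 96-well plate and treated with one concentration of compound for 48 hours. Values below 10 were considered active.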 Activity calls are given as the source filed them.

Key:
Experiment in all cases: NCI-60 one-dose screen, 48 h (100 = growth as untreated, 0 = no growth, -100 = all killed)
Conditions in all cases: 10 µM unless noted
[1] = tested on: NCI-H23 lung
[2] = tested on: NCI-H226 lung
[3] = tested on: NCI-H322M lung
[4] = tested on: HOP-62 NSCLC
[5] = tested on: NCI-H460 lung
[6] = tested on: HOP-92 NSCLC
[7] = tested on: NCI-H522 lung
[8] = tested on: A549/ATCC NSCLC
[9] = tested on: 786-0 renal
[10] = tested on: COLO 205 colon
[11] = tested on: DU-145 prostate
[12] = tested on: K-562 leukemia
[13] = tested on: MALME-3M melanoma
[14] = tested on: MDA-MB-231 breast
[15] = tested on: RXF 393 renal
[16] = tested on: SF-268 CNS
[17] = tested on: SF-295 CNS
[18] = tested on: SF-539 CNS
[19] = tested on: UACC-257 melanoma
[20] = tested on: M14 melanoma

Compound	growth [1]	growth [2]	growth [3]	growth [4]	growth [5]	growth [6]	growth [7]	growth [8]	growth [9]	growth [10]	growth [11]	growth [12]	growth [13]	growth [14]	growth [15]	growth [16]	growth [17]	growth [18]	growth [19]	growth [20]
C[C@H](O)CCC(=O)c1ccoc1	99.7% (inactive)	99.2% (inactive)	106% (inactive)	108% (inactive)	105% (inactive)	111% (inactive)	99.5% (inactive)	97% (inactive)	106% (inactive)	116% (inactive)	100% (inactive)	96.5% (inactive)	106% (inactive)	108% (inactive)	99.4% (inactive)	98.9% (inactive)	107% (inactive)	102% (inactive)	99.5% (inactive)	108% (inactive)
Cc1ccc(N2CCN(CCC#N)CC2)cc1	100% (inactive)	92.1% (inactive)	75.2% (inactive)	93.6% (inactive)	97.7% (inactive)	98.4% (inactive)	84.6% (inactive)	88.5% (inactive)	100% (inactive)	93.7% (inactive)	101% (inactive)	110% (inactive)	70.1% (inactive)	107% (inactive)	88% (inactive)	105% (inactive)	105% (inactive)	79.1% (inactive)	84.5% (inactive)	98.6% (inactive)
C/C(=C\c1ccn(-c2ccc(N)cc2F)n1)[C@@H]1C[C@@H]2O[C@]2(C)CCC[C@H](C)[C@H](O)[C@@H](C)C(=O)C(C)(C)[C@@H](O)CC(=O)O1	25.2% (inactive)	35.6% (inactive)	15.5% (inactive)	36.4% (inactive)	11% (inactive)	49% (inactive)	10.2% (inactive)	22.5% (inactive)	18.1% (inactive)	-5.18% (active)	-19.4% (active)	11.8% (inactive)	30.9% (inactive)	20.8% (inactive)	-7.39% (active)	29.7% (inactive)	8.62% (active)	-4.08% (active)	56.3% (inactive)	-5.99% (active)
Cn1cc(C(=O)C[n+]2ccccc2)c2ccccc21	91.7% (inactive)	99.1% (inactive)	104% (inactive)	95.6% (inactive)	107% (inactive)	92.1% (inactive)	96.9% (inactive)	102% (inactive)	97.4% (inactive)	101% (inactive)	109% (inactive)	106% (inactive)	96.7% (inactive)	100% (inactive)	99.6% (inactive)	94.7% (inactive)	102% (inactive)	89.6% (inactive)	111% (inactive)	99.2% (inactive)
CO[C@H]1[C@H](O[C@@H]2C[C@@H]3C/C=C/C(=O)O[C@@H](CO)C[C@H](O)[C@@H]4C[C@H](C)[C@H](C/C=C\C=C\[C@H](C)C[C@H](C2)O3)O4)O[C@@H](C)[C@H](O)[C@H]1O	22.5% (inactive)	37.9% (inactive)	89.5% (inactive)	65.8% (inactive)	54.5% (inactive)	95.2% (inactive)	27.2% (inactive)	47% (inactive)	78.7% (inactive)	37.6% (inactive)	52.5% (inactive)	25.4% (inactive)	85.5% (inactive)	92.9% (inactive)	88% (inactive)	86.4% (inactive)	14.1% (inactive)	70.8% (inactive)	9.72% (active)	74.7% (inactive)
O=C(CBr)OCCOC(=O)CBr	84.7% (inactive)	109% (inactive)	97.7% (inactive)	109% (inactive)	95% (inactive)	114% (inactive)	-74.6% (active)	92.8% (inactive)	24.4% (inactive)	104% (inactive)	84.2% (inactive)	62.5% (inactive)	76.3% (inactive)	80.6% (inactive)	-7.57% (active)	89.9% (inactive)	104% (inactive)	112% (inactive)	83.1% (inactive)	81% (inactive)
COc1cc2c(cc1OC)-c1c3c(cc4c1[C@@H](C2)N(C)CC4)OCO3	51.3% (inactive)	51% (inactive)	36.9% (inactive)	44.3% (inactive)	17.3% (inactive)	6.02% (active)	5.61% (active)	53.3% (inactive)	40.2% (inactive)	31.4% (inactive)	45.3% (inactive)	13.1% (inactive)	54.3% (inactive)	55.1% (inactive)	35.2% (inactive)	50.5% (inactive)	51.6% (inactive)	34.1% (inactive)	35.5% (inactive)	54.9% (inactive)
CN1CCc2cc3c(cc2C1O)OCO3 (stereo not drawn)	109% (inactive)	36% (inactive) and 105% (inactive)	127% (inactive) and 98.7% (inactive)	103% (inactive) and 99.1% (inactive)	-48.6% (active) and 107% (inactive)	–	-63.4% (active) and 109% (inactive)	96.2% (inactive) and 106% (inactive)	100% (inactive) and 91.9% (inactive)	92.9% (inactive) and 111% (inactive)	101% (inactive) and 103% (inactive)	96.7% (inactive)	31% (inactive) and 88.7% (inactive)	97.6% (inactive) and 111% (inactive)	87.8% (inactive) and 114% (inactive)	83.2% (inactive) and 101% (inactive)	86.7% (inactive) and 94.8% (inactive)	33.5% (inactive) and 93% (inactive)	99.2% (inactive) and 111% (inactive)	102% (inactive) and 99% (inactive)
CCOP(=O)(OCC)C(=O)N(CC)CC	105% (inactive)	94.3% (inactive)	105% (inactive)	99.9% (inactive)	103% (inactive)	–	91.7% (inactive)	98.4% (inactive)	98% (inactive)	118% (inactive)	107% (inactive)	121% (inactive)	108% (inactive)	99.8% (inactive)	101% (inactive)	101% (inactive)	98.8% (inactive)	113% (inactive)	88.4% (inactive)	101% (inactive)
